24 compounds from PubChem BioAssay AID588590 (National Center for Advancing Translational Sciences (NCATS), 2011) can be followed below.

About 4,000 (1%) of roughly 390,000 compounds were called active. Where a call stands in place of a potency, no number is given. Roughly 7% stayed inconclusive and do not appear here. This is one part of a sample in which actives are shown more often than they occur. Calls come from the whole dose curve; as a rule, active = well fitted inhibition curve with a large enough effect; inconclusive = small, poorly fitted or top-dose-only effect, or another doubt; inactive = no such curve, though single readings can be large or run the other way.
Potency is the fitted concentration of half-maximal effect.

In the experiment the target is DNA polymerase iota (Homo sapiens) (UniProt Q9UNA4). Description: qHTS for Inhibitors of Polymerase Iota. To be noted: Pol iota fluorescent replication assay, 10 min; series mostly up to 115 µM. In short, it runs like this: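 Pol iota at 10 nM preincubated 15 min with compounds at room temperature; reaction started with fluorescent substrate, 50 nM final. Fluorescence read kinetically at 0 and 10 min; buffer-only wells as negative control.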
DNA polymerase iota (Homo sapiens), sequence (Q9UNA4 whole entry, looked up): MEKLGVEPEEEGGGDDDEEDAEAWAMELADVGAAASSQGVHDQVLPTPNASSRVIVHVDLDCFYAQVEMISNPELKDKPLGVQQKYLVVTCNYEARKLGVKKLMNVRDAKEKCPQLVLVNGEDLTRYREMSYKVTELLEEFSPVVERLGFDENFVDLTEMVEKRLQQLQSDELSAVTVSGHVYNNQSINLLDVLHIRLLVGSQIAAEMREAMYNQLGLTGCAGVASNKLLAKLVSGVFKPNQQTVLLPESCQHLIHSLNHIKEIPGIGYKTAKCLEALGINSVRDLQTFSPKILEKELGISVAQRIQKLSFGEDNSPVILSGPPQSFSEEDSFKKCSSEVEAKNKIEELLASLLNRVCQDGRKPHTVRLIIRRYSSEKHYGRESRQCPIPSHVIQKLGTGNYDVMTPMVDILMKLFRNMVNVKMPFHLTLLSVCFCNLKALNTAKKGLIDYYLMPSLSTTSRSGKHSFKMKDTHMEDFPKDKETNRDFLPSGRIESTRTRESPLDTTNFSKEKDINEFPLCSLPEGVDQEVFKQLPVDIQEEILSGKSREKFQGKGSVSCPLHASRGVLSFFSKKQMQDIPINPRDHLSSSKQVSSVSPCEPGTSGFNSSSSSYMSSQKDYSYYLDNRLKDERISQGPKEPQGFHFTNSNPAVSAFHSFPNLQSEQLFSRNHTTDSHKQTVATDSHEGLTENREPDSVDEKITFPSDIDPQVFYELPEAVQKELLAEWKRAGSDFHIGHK
Background: Quantitative high-throughput screening tests each substance at several concentrations.
Consider `CCOC(=O)c1scc(-c2ccc(C)cc2)c1S(=O)(=O)Nc1cc(C)ccc1C`, for which the Potency entry is “inactive”.
On to `O=C(c1cc2c(s1)CCC2)N1CCN(c2ccccc2)CC1`, for which the Potency is 25.1 µM (active).
Next, `Cc1cccc(-n2c(SCC(N)=O)nc3c(oc4ccccc43)c2=O)c1`: “inactive”.
`CC(=O)N1c2ccccc2N(Cc2ccc([N+](=O)[O-])cc2)C(=O)C1(C)C`: the Potency entry was “inactive”.
Next, `COc1cc(Cl)c(C)cc1NC(=O)CCc1nc2cccnc2n1Cc1cccs1`: “inactive”; `O=C(CCNC(=O)c1ccccc1)NN=Cc1ccc(Br)o1`: 35.5 µM (active); `Cc1ccccc1NC(=O)Cn1c(=O)n(CCc2ccccc2)c(=O)c2ccccc21`: “inactive”.
Under `COc1cc(Nc2nc(-c3ccc(OC)c(OC)c3)nc3ccccc23)cc(OC)c1` stands “inactive”; under `COc1ccccc1OCC(=O)OCc1cc(-c2ccco2)on1`, “inactive”.
Consider `COc1ccc(CCNC2=C(Cl)C(=O)N(Cc3ccccc3)C2=O)cc1OC`, for which the Potency result is “inactive”.
Turning to `CCOc1ccc(-c2nonc2NC(=O)c2oc3ccc(CC)cc3c2C)cc1`, the Potency result was “inactive”.
As for `CCCC(=O)N1c2ccc(-c3csc(N)n3)cc2CC1C` (centres undefined), the Potency result is “inactive”.
For `COc1ccccc1CNC(=O)c1ccc(CS(=O)c2ccccc2Cl)o1` (centres undefined), the Potency result was “inactive”.
Under `CCC(=O)Nc1cccc(C(=O)OCc2cc(=O)n3nc(CC)sc3n2)c1` stands “inactive”; under `O=C(Nc1ccc(S(=O)(=O)Nc2nccs2)cc1)c1cc(-c2ccncc2)nc2ccccc12`, 11.2 µM (active); under `CCOc1ccccc1-c1cc(C(=O)N2CCOCC2)c2ccccc2n1`, “inactive”.
Next, `O=C(Cc1ccc([N+](=O)[O-])cc1)N/N=C/c1ccco1`: “inactive”; `CCCCCC(=O)Nc1ccc(S(=O)(=O)Nc2ccc(Cl)nn2)cc1`: “inactive”; `Cc1cccc(Cc2c(C)nc3nc(SCc4ccccc4Cl)nn3c2C)c1`: “inactive”.
Next, `CCc1nnc(NC(=O)Cc2cccs2)s1`: 11.2 µM (active); `CN1CCN(/N=C2/C(=O)Nc3ccc([N+](=O)[O-])cc32)CC1`: “inactive”.
For the compound `COC(=O)CN1C(=O)N/C(=C/c2ccc(OC)c(C)c2OC)C1=O`, the Potency result is “inactive”.
In the case of `COc1cccc2c1cc1c(=O)n(CC(=O)N3CCN(c4cccc(Cl)c4)CC3)nc(C)n12`, the Potency entry was “inactive”.
Next, `CC(C)(C)n1ncc2c(=O)n(Cc3c(Cl)cccc3Br)cnc21`: “inactive”.
